Measured values: PubChem BioAssay AID1259343 (VanderVen Lab, College of Veterinary Medicine, Cornell …, 2017)
About 2,900 (47%) of roughly 6,200 compounds were called active. Cut-off read from the data, not from the text of the source: active = inhibition above about 50%; inactive = the rest. So high a share suggests a set chosen from earlier hits. Some of the results follow.

assay: Mycobacterium tuberculosis growth inhibition, primary screen (AID 1259343); conditions: inhibition: at 10 µM, hits give high values; outcome: 10 uM

SMILES	inhibition
FC(F)(F)c1nc2n(n1)C(c1ccc(Cl)cc1)C1=C(N2)c2ccccc2OC1 (stereo not given)	inactive
CCOc1ccc(CCN=C=S)cc1OCC	97.5% (active)
CCc1c(C)nc(-n2nc(C)cc2NC(=O)Cc2ccc(OC)cc2)[nH]c1=O	99.1% (active)
O=c1c2c3nc4ccccc4nc3n(C3CCCC3)c2ncn1Cc1ccco1	-15.8% (inactive)
O=C(Nc1nc2c(s1)CCc1ccccc1-2)C1CC1	64% (active)
CN=c1scc(-c2ccccc2Br)n1N=Cc1cccc(O)c1	28.8% (inactive)
N#CC(C#N)=NNc1ccc2c(c1)OCCO2	70.3% (active)
CCOc1ccc(Nc2cncc(Cl)n2)cc1	72.5% (active)
CCCC(=O)OCC(=O)Nc1ccc2ccccc2c1	33.2% (inactive)
N#Cc1ccc(OS(=O)(=O)c2cccc(F)c2)cc1	92.1% (active)
CCOC(=O)c1cccc(NC(=O)NC/C=C(\C)CCC=C(C)C)c1	88.1% (active)
CCCCN(CC)C(=O)c1cc2c(=O)n3cccc(C)c3nc2s1	35.8% (inactive)
Clc1ccc(N=C2SCC3CCCCN23)cc1 (stereo not given)	-1.03% (inactive)
CS(=O)(=O)Nc1ccc([N+](=O)[O-])cc1Oc1ccccc1	24.9% (inactive)
Cc1ccc(-c2noc(COc3ccc(C(C)C)cc3)n2)cc1	95.7% (active)
CCN(CC)c1ccc(/C=C2\SC(=S)N(NC(=O)c3ccc(OC)cc3)C2=O)cc1	8.8% (inactive)
N#CSc1ccc(NS(=O)(=O)c2ccc(Cl)cc2)c(Cl)c1	79.8% (active)
COc1cc(NC(=O)CN2CCC(n3ccnc3)C2)ccc1Cl (stereo not given)	85.6% (active)
Cc1ccc(-c2nnc(SCC(=O)c3ccc4c(c3)OCO4)n2C)cc1	89.8% (active)
Cc1ccc2c(Cl)cc(Cl)c(O)c2n1	47.9% (inactive)
Clc1ccc(C2C=C(c3ccc(Br)cc3)Nc3nnnn32)cc1 (stereo not given)	-26.6% (inactive)
CCc1ccc(NC(=O)CNc2ccc(F)c(F)c2F)cc1	96.5% (active)
Cc1cc(NC(=O)c2cccc3ccccc23)n(-c2nc(C)c(C)c(=O)[nH]2)n1	-30.4% (inactive)
COc1c(Br)cc(Cl)cc1S(=O)(=O)NCCc1ccccc1	18% (inactive)
COc1ccc(-c2nnc(SCC(=O)NC(C)(C)C)o2)cc1	38.2% (inactive)

SMILES	inhibition
Cc1ccc(C2=NC(=Cc3ccco3)C(=O)O2)cc1C	-7.96% (inactive)
CN(C)C(=O)c1ccc(-c2cnc3c(c2)CCN3CCCc2ccccc2)cc1	33.1% (inactive)
Cc1cc(C)c(OCC(=O)NS(=O)(=O)c2c(C)noc2C)c(C)c1	44% (inactive)
O=S(=O)(Nc1ccc(F)cc1)c1cc(Br)ccc1Br	33.5% (inactive)
Brc1cc2c(cc1CSc1nnc(-c3ccccc3)o1)OCO2	-11.5% (inactive)
CCCc1cc(=O)[nH]c(-n2nc(C)cc2NC(=O)c2ccc(C(F)(F)F)cc2)n1	102% (active)
CCOC(=O)c1c(C)[nH]c(C(=O)CSc2ncn[nH]2)c1C	-1.94% (inactive)
COC(=O)c1ccc(CSC(=S)N(C)C)cc1	82.1% (active)
O=C(CCc1ccccc1)N1CCC(c2nc(-c3ccc(C(F)(F)F)cc3)no2)CC1	83.2% (active)
CC(C)Nc1ncccc1C(=O)NCCc1cccc(Cl)c1	15.2% (inactive)
Fc1ccccc1OCc1n[nH]c(=S)o1	47.7% (inactive)
C=CC[C@H]1CC(C)=C[C@H](CC=C)N1Cc1ncccc1C(=O)O	-5.55% (inactive)
C(=NNc1nc2ccccc2[nH]1)C(=NNc1nc2ccccc2[nH]1)c1ccccc1	79.8% (active)
Fc1cc(F)cc(-c2cncc(COc3ccc(F)cc3F)c2)c1	59.7% (active)
Cc1ccc(NC2CCCN(C(=O)c3cccs3)C2)cc1C (stereo not given)	59.6% (active)
Cc1ccccc1Cn1nc(-c2cccs2)ccc1=O	89.9% (active)
CN1CCC[C@@H]1CCO[C@](C)(c1ccccc1)c1ccc(Cl)cc1	37.7% (inactive)
Cc1cc(C(=O)Nc2ccc(C(C)C)cc2)c(C)o1	61.2% (active)
CC(C)CC(NC(=O)c1ccc(Cl)cc1Cl)C(=O)Nc1ncn[nH]1 (stereo not given)	3.98% (inactive)
FC(F)(F)c1cccc(-c2nnn(Cc3ncc(-c4ccccc4)o3)n2)c1	58.2% (active)
C=CCc1c(C)nc2c(-c3ccccc3)cnn2c1NCCN(C)C	inactive
O=C(Nc1ccc(Oc2ccc(Cl)cc2)c(Cl)c1)c1cc(I)cc(I)c1O	101% (active)
Cc1ccc(OCc2cn(-c3ccc(Cl)cc3)nn2)cn1	24.1% (inactive)
CCOC(=O)c1c(CC(C)C)csc1NC=C(C#N)C#N	100% (active)
C=CCNC(=S)Nc1ccc(Cl)cc1Cl	4.42% (inactive)

SMILES	inhibition
O=c1oc2c(c(O)c1-c1ccccc1)-c1ccccc1CC2	81% (active)
CCCCn1c(C2CCCCC2)nc2oc3ccccc3c(=O)c2c1=O	-33.2% (inactive)
c1ccc(-c2noc(N3CCCCC3)c2CNCc2ccc3c(c2)OCO3)cc1	83.5% (active)
O=C(O)c1sc(Cl)cc1/C=C\c1ccccc1	4.33% (inactive)
Cc1ccc(SCC(=O)NC23CC4CC(CC(C4)C2)C3)cc1C	-43.9% (inactive)
CNc1cccc(-c2ccc(O)cc2)n1	33.6% (inactive)
CN(Cc1ccsc1)C(=O)CCc1nnc(CCCc2ccccc2)o1	inactive
COc1ccccc1OC(C)c1nc(Cc2cccc(C(F)(F)F)c2)no1 (stereo not given)	36.2% (inactive)
Oc1c(C(c2ccc(Br)cc2)N2CCCC2)cc(Cl)c2cccnc12 (stereo not given)	10.6% (inactive)
Cc1cccc(-n2cc(CN3CCN(C(=O)c4ccco4)CC3)c(-c3cccc(F)c3)n2)c1	24.8% (inactive)
Cc1ccc(OCCN(C)C(=O)CCc2nnc(CCc3c[nH]c4ccccc34)o2)cc1	44.4% (inactive)
CCOc1ccc(Oc2ccc(S(=O)(=O)NC(C)CC#N)cc2)cc1 (stereo not given)	39.1% (inactive)
CCc1c(C)nc(-n2nc(C)cc2NC(=O)c2ccccc2[N+](=O)[O-])[nH]c1=O	81.9% (active)
COC(=O)Cc1ccc(OCC(=O)NC(C)c2ccc(Cl)cc2)cc1 (stereo not given)	20.1% (inactive)
CCc1cccc2c(C(=O)CSc3nnc(-c4cccnc4)o3)c[nH]c12	63.8% (active)
Cc1csc(NC(=O)COc2c(C)cc(Cl)cc2C)n1	73.9% (active)
Clc1ccc2nc(NN=Cc3ccccn3)nc(-c3ccccc3)c2c1	92.1% (active)
CCCCc1ccc(NC(=O)/C=C/c2cnn(C)c2C)cc1	93.3% (active)
O=C(Nc1ncc(Cc2ccc(Cl)cc2)s1)c1cccs1	53.4% (active)
COC(=O)c1cc(-c2ccc3c(c2)CC(C)O3)on1 (stereo not given)	45.8% (inactive)
Cc1ccccc1Cn1nc(-c2ccccc2)ccc1=O	-7.28% (inactive)
S=c1nc[nH]c2c1nnn2Cc1ccc(Cl)cc1	78.3% (active)
Cc1ccc(-c2nnc(-c3ccccc3N)[nH]c2=O)cc1C	49.2% (inactive)
CN(Cc1ccc(Cl)cc1)Cc1cc2c(cc1O)CCC2	22.8% (inactive)
COc1ccc(NS(=O)(=O)c2ccc(Cl)c(Cl)c2)cc1	86.7% (active)

SMILES	inhibition
CC(C)CCNCC(O)CON=C1c2ccccc2-c2ccccc21 (stereo not given)	84.8% (active)
NC(=S)NN=Cc1ccc(Cl)cc1Cl	86% (active)
C(=NNc1ccccc1)c1c[nH]c2ccccc12	52% (active)
CN1CCN(C2Cc3ccccc3Sc3ccc(Cl)cc32)CC1 (stereo not given)	39.5% (inactive)
O=S1(=O)CCC(=NNc2ccc(Cl)cc2)c2cc(F)ccc21	45% (inactive)
Cc1ccc(NC2=CC(=O)c3sc(C)nc3C2=O)cc1	99.8% (active)
Cn1c2c(c3cc(-c4cccc5c4CCNC5)ccc31)CCCC2=O	10.9% (inactive)
CC1NC(=S)N(c2ccc(C(C)C)cc2)C1=O (stereo not given)	95.8% (active)
O=C(NCCNc1ncc(C(F)(F)F)cc1Cl)C1Cc2ccccc2S1 (stereo not given)	46.4% (inactive)
Cn1cc(Br)cc1C(=O)Nc1cc2c(cc1Cl)OCO2	88.7% (active)
CCOC(=O)CC(=O)N1CCC(c2nc(-c3ccc(Cl)cc3)no2)CC1	57.3% (active)
O=C(Nc1ccc(C(=O)O)c(O)c1)c1cc(Cl)cc(Cl)c1	25.6% (inactive)
CCCc1cc(C(=O)N2C[C@H]3CC=C(C)C[C@H]3C2)ccn1	76% (active)
CCNC(=S)NN=C(C)c1cccs1	101% (active)
CC(C)(C)OC(=O)CSc1ncnc2sc3c(c12)CCCC3	75.3% (active)
CCC(C)(C)C1CCC(NC(=O)c2cccc(-n3cnnn3)c2)CC1 (stereo not given)	24.6% (inactive)
CCN(CC)C(=O)COC(=O)c1cc(-c2cc(C)sc2C)nc2onc(C)c12	-34.1% (inactive)
CC(NC(=O)NCCc1ccc(F)cc1)c1ccccc1Br (stereo not given)	31.6% (inactive)
O=S(=O)(Nc1ccc(Br)cc1)c1ccc(Br)s1	96.8% (active)
COc1ccc(Nc2nc3c(C)cccn3c(=O)c2/C=N\Nc2ccccc2)cc1	88.8% (active)
Cc1ccc(C(C)NC(=O)Nc2ccc(C#N)c(Cl)c2)o1 (stereo not given)	89.3% (active)
COC(=O)C1CCN(C(=O)COc2ccc(OCc3ccccc3)cc2)CC1	81.6% (active)
CC(=O)c1cccc(CN2CCC(C(=O)Nc3ccc(-c4cccc(C)c4)cc3)CC2)c1	86.5% (active)
OCC1(CO)COC(c2ccccc2)=N1	56.2% (active)
c1ccc(Oc2ccc3c(C4CC4)noc3n2)cc1	72.8% (active)
